According to PubChem BioAssay (Tox21):
Results filed as inconclusive are left out. Activity calls are given as the source filed them. Unless noted, the call rests on the fitted dose curve; in most records, active means well fitted curve in the direction sought with a large enough effect in the repeat runs; inconclusive means weak or mixed curves; inactive means no such curve, though single readings can be large; an effect the other way counts as inactive or inconclusive.

Columns and labels:
[1] = A CellTox Green Cytotoxicity Assay to monitor cytotoxicity in HEK293 cells - 32 hour (AID 1224881); further: nearly all actives have a fitted effect of over 40% in size; further: potency means the concentration at half of the fitted maximal effect
Method in brief: (§1)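 Fluorescence intensity, read at 0, 8, 16, 24, 32 and 40 h of compound treatment, reflected dye binding to DNA of dead HEK293 cells; compounds (23 nL, DMSO) were added 5 h after plating cells with reagent.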

[2] = A CellTox Green Cytotoxicity Assay to monitor cytotoxicity in HepG2 cells - 0 hour (AID 1224882); further: nearly all actives have a fitted effect of over 35% in size
Method in brief: (§2)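 Using 1536-well format, dye-containing HepG2 suspension was seeded, allowed 5 h at 37 C/5% CO2, dosed by pintool with compounds, positive and negative controls, and imaged for fluorescence across 40 h.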

[3] = A CellTox Green Cytotoxicity Assay to monitor cytotoxicity in HepG2 cells - 32 hour (AID 1224883); further: nearly all actives have a fitted effect of over 50% in size; further: potency means the concentration at half of the fitted maximal effect
Method in brief: as §2

[4] = A CellTox Green Cytotoxicity Assay to monitor cytotoxicity in HEK293 cells - 8 hour (AID 1224884); further: nearly all actives have a fitted effect of over 35% in size; further: potency means the concentration at half of the fitted maximal effect
Method in brief: as §1

[5] = qHTS RealTime-Glo MT Cell Viability Assay in HEK293 cells - 24 hour (AID 1224886); further: nearly all actives have a fitted effect of over 50% in size; further: potency means the concentration at half of the fitted maximal effect; on activity change, negative = cytotoxicity: top concentration of the series differs between compounds
Method in brief: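 Viability tracked continuously by luminescence as live cells reduce a prosubstrate for NanoLuc; HEK293 cells preincubated 5 h, compound-treated at 37 C, and read at 0, 8, 16, 24, 32 and 40 h.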

[6] = qHTS RealTime-Glo MT Cell Viability Assay in HEK293 cells - 8 hour (AID 1224887); further: nearly all actives have a fitted effect of over 50% in size; further: potency means the concentration at half of the fitted maximal effect; on activity change, negative = cytotoxicity: top concentration of the series differs between compounds
Method in brief: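 Viable HEK293 cells reduce a cell-permeant prosubstrate; the product diffuses out and is consumed by NanoLuc in the medium to give light. Compounds went in after a 5 h incubation and plates were read over the treatment course.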

[7] = A CellTox Green Cytotoxicity Assay to monitor cytotoxicity in HEK293 cells - 16 hour (AID 1224888); further: nearly all actives have a fitted effect of over 35% in size; further: potency means the concentration at half of the fitted maximal effect
Method in brief: as §1

[8] = qHTS RealTime-Glo MT Cell Viability Assay in HepG2 cells - 0 hour (AID 1224889); further: nearly all actives have a fitted effect of over 50% in size
Method in brief: (§3)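 Viability was tracked continuously by NanoLuc luminescence from prosubstrate reduced by living HepG2 cells, at successive time points over 40 h of compound exposure. Cells with reagent were preincubated 5 h at 37 °C before compound addition.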

[9] = A CellTox Green Cytotoxicity Assay to monitor cytotoxicity in HepG2 cells - 8 hour (AID 1224890); further: nearly all actives have a fitted effect of over 45% in size; further: potency means the concentration at half of the fitted maximal effect
Method in brief: as §2

[10] = qHTS assay to identify small molecule antagonists of the estrogen receptor alpha (ER-alpha) signaling pathway using the BG1 cell line in the presence of 0.1 nM 17-beta-estradiol - cell viability counter screen (AID 1259241); further: nearly all actives have a fitted effect of over 40% in size; further: potency means the concentration at half of the fitted maximal effect
Method in brief: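 Viability in VM7Luc4E2 cells after 22 hr compound exposure under 0.1 nM 17beta-estradiol stimulation, by CellTiter-Fluor.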

[11] = qHTS assay to identify small molecule antagonists of the androgen receptor (AR) signaling pathway using the MDA cell line in the presence of 0.5 nM R1881 - cell viability counter screen (AID 1259242); further: nearly all actives have a fitted effect of over 45% in size; further: potency means the concentration at half of the fitted maximal effect
Method in brief: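 Viability of MDA-kb2 cells was multiplexed with the luciferase AR readout; after 16 hr with compounds and R1881 at 0.5 nM final, CellTiter-Fluor fluorescence was recorded.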

[12] = target: Androgen receptor (Homo sapiens) (UniProt P10275); assay: qHTS assay to identify small molecule antagonists of the androgen receptor (AR) signaling pathway using the MDA cell line in the presence of 0.5 nM R1881 (AID 1259243); further: nearly all actives have a fitted effect of over 50% in size; further: potency means the concentration at half of the fitted maximal effect
Method in brief: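 Reporter cells cultured without CO2 receive test chemicals, then 0.5 nM R1881 final; after 16 hr at 37C, ONE-Glo is added and light output recorded.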

[13] = target: Estrogen receptor (Homo sapiens) (UniProt P03372); assay: qHTS assay to identify small molecule antagonists of the estrogen receptor alpha (ER-alpha) signaling pathway using the BG1 cell line in the presence of 0.1 nM 17-beta-estradiol (AID 1259244); further: nearly all actives have a fitted effect of over 50% in size
Method in brief: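 Estradiol at 0.1 nM (final) stimulates the endogenous ER-alpha of VM7Luc4E2 cells carrying an ERE-driven luciferase; compounds are co-incubated 22 h at 37C and luciferase output quantified by luminescence.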

[14] = qHTS assay to identify small molecule HDAC inhibitors (AID 1259364);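 further: wild-type HCT-116 cells with endogenous class I/II HDAC activity; top concentration of the series differs between compounds; nearly all actives have a fitted effect of over 45% in size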
Method in brief: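 Read-out: luminescence of HDAC-Glo I/II reagent, 30 min RT, reflecting class I/II deacetylase activity in whole HCT-116 cells pre-exposed 2 h to DMSO-dissolved compounds.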

[15] = qHTS assay to identify small molecule HDAC inhibitors - cell viability counter screen (AID 1259365)
Method in brief: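 Cytotoxicity was gauged in wild-type HCT-116 cells after a brief 2hr treatment with DMSO-dissolved compounds at 37C and 5% CO2, using CellTiter-Glo luminescence developed for 30min at room temperature.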

[16] = qHTS assay to identify small molecule agonists of the sonic hedgehog signaling (Shh) pathway - cell viability counter screen (AID 1259366); further: nearly all actives have a fitted effect of over 50% in size; further: potency means the concentration at half of the fitted maximal effect
Method in brief: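 Stable Gli1-Luc NIH/3T3 clone, 2,000 cells/well. Compound exposure 24hr at 37C. Read-out: CellTiter-Fluor fluorescence.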

[17] = qHTS assay to identify small molecule antagonists of the sonic hedgehog signaling (Shh) pathway - cell viability counter screen (AID 1259367); further: nearly all actives have a fitted effect of over 55% in size; further: potency means the concentration at half of the fitted maximal effect
Method in brief: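 Using CellTiter-Fluor, viability of Gli1-Luc reporter 3T3 cells is read by fluorescence in the wells used for the Shh luciferase assay. Treatment lasts 23 hr with conditioned medium, then reagent 1 hr at 37C.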

[18] = qHTS assay to identify small molecule agonists of the sonic hedgehog signaling (Shh) pathway (AID 1259368; calls by dose curve;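 further: NIH/3T3-derived 3T3Gli1-Luc cells carrying a stable Gli1-driven firefly luciferase reporter; series mostly up to about 92 µM; nearly all actives have a fitted effect of over 15% in size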)
Method in brief: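 A Gli1 transcriptional response element controlled firefly luciferase in 3T3Gli1-Luc cells. Compounds and a positive control were added 4 hr after plating, and cells were incubated a further 24 hr at 37 C before luminescence detection.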

[19] = qHTS RealTime-Glo MT Cell Viability Assay in HepG2 cells - 16 hour (AID 1224885); further: nearly all actives have a fitted effect of over 50% in size
Method in brief: as §3
On the % scale 0 is the no-effect control and ±100 the full control effect.

Sequence of Androgen receptor (Homo sapiens) (P10275 whole entry, looked up): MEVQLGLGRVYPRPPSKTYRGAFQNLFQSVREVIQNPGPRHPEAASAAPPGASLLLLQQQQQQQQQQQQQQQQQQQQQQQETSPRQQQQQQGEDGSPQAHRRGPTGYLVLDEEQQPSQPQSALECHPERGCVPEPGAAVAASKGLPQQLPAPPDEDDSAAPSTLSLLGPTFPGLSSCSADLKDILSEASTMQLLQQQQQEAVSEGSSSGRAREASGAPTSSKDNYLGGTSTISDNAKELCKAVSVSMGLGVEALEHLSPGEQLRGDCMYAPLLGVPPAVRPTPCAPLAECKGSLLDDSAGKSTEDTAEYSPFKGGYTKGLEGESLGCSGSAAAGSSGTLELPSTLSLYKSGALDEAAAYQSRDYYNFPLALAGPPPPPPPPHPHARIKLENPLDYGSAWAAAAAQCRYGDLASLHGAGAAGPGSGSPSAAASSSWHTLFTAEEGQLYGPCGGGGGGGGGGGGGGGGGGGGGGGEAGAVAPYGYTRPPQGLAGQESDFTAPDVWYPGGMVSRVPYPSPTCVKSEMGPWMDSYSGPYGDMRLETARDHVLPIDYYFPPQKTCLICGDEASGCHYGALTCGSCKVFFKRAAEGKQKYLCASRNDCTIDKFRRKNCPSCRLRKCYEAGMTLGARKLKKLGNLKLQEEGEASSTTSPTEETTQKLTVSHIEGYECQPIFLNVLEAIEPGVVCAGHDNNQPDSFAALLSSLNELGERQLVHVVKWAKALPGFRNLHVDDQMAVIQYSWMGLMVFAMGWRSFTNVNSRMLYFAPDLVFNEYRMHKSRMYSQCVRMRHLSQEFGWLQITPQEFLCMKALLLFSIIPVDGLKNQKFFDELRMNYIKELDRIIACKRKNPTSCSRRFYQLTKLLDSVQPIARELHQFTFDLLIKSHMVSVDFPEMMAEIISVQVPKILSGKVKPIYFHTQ
Sequence of Estrogen receptor (Homo sapiens) (P03372 whole entry, looked up): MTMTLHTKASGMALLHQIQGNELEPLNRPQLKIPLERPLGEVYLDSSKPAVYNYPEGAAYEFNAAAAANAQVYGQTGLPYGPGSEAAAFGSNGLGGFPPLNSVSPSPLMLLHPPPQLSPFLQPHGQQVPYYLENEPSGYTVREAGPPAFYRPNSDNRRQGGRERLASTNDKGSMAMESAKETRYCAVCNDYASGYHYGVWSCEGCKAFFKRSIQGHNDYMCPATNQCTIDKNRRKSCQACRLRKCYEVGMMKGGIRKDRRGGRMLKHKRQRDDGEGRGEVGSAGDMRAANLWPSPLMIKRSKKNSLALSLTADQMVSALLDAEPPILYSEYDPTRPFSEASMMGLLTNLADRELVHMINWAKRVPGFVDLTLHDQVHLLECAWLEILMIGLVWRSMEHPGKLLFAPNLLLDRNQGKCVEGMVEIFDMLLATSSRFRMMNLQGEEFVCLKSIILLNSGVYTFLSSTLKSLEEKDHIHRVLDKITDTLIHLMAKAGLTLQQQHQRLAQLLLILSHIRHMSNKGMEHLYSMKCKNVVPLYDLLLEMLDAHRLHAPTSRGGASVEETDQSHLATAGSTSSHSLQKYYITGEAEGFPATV

[Cl][Sn]([c]1ccccc1)([c]1ccccc1)[c]1ccccc1
inactive: cytotoxicity [2] 7.07% [at 15.8 µM] | activity change, negative = cytotoxicity [8] 2.43% [at 15.8 µM] | activity change, negative = inhibition [13] -95.6% [at 19 µM] | activity change, negative = inhibition [14] -5.43% [at 19 µM] | activity change, negative = cytotoxicity [15] 26.2% [at 19 µM] | activity change [18] -11.2% [at 18.9 µM, active compounds read high]
active: Potency [1] 1650 nM | Potency [3] 2610 nM | Potency [4] 2330 nM | Potency [5] 262 nM | Potency [6] 737 nM | Potency [7] 2330 nM | Potency [9] 9280 nM | Potency [10] 4110 nM | Potency [11] 1640 nM | Potency [12] 820 nM | Potency [16] 231 nM | Potency [17] 366 nM

CCS(=O)(=O)c1cccnc1S(=O)(=O)NC(=O)Nc1nc(OC)cc(OC)n1
inactive: Potency [1] | Potency [2] | Potency [3] | Potency [4] | Potency [5] | Potency [6] | Potency [7] | Potency [8] | Potency [9] | Potency [10] | Potency [11] | Potency [14] | Potency [15] | Potency [16] | Potency [17]

O=C(Nc1ccc2[nH]ccc2c1)c1cc2cc(F)ccc2n1Cc1cccc(F)c1
inactive: Potency [1] | Potency [2] | Potency [3] | Potency [4] | Potency [5] | Potency [6] | Potency [7] | Potency [8] | Potency [9] | Potency [10] | Potency [13] | Potency [14] | Potency [15] | Potency [18]
active: Potency [16] 43300 nM | Potency [17] 68600 nM

CCCCOP(=O)(CCCC)OCCCC
inactive: Potency [1] | Potency [2] | Potency [3] | Potency [4] | Potency [19] | Potency [7] | Potency [8] | Potency [9] | Potency [10] | Potency [11] | Potency [12] | Potency [15] | Potency [16] | Potency [17] | Potency [18]
